# The supplement of paper PMC8728848
# Only a selection was taken, and the strongest signals are over-represented in it overall.
# B1: Angptl4 (Homo sapiens), Q9BY76 (protein)
# chain: MSGAPTAGAALMLCAATAVLLSAQGGPVQSKSPRFASWDEMNVLAHGLLQLGQGLREHAERTRSQLSALERRLSACGSACQGTEGSTDLPLAPESRVDPEVLHSLQTQLKAQNSRIQQLFHKVAQQQRHLEKQHLRIQHLQSQFGLLDHKHLDHEVAKPARRKRLPEMAQPVDPAHNVSRLHRLPRDCQELFQVGERQSGLFEIQPQGSPPFLVNCKMTSDGGWTVIQRRHDGSVDFNRPWEAYKAGFGDPHGEFWLGLEKVHSITGDRNSRLAVQLRDWDGNAELLQFSVHLGGEDTAYSLQLTAPVAGQLGATTVPPSGLSVPFSTWDQDHDLRRDKNCAKSLSGGWWFGTCSHSNLNGQYFRSIPQQRQKLKKGIFWKTWRGRYYPLQATTMLIQPMAAEAAS
# B2: CLEC-6 (Homo sapiens), Q8WXI8 (protein)
# chain: MGLEKPQSKLEGGMHPQLIPSVIAVVFILLLSVCFIASCLVTHHNFSRCKRGTGVHKLEHHAKLKCIKEKSELKSAEGSTWNCCPIDWRAFQSNCYFPLTDNKTWAESERNCSGMGAHLMTISTEAEQNFIIQFLDRRLSYFLGLRDENAKGQWRWVDQTPFNPRRVFWHKNEPDNSQGENCVVLVYNQDKWAWNDVPCNFEASRICKIPGTTLN
# Experiments:
# Assay in all cases: glycan array binding signal (z-score within array); higher = stronger binding
# Conditions in all cases: glycan notation: IUPAC condensed, linker removed
# [1] = biological target: Fuc(a1-2)Gal(b1-3)GalNAc(b1-3)Gal
# How it was run: (§1)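 The binding signal is a Z-score computed within each array and averaged over linkers. Arrays of the same protein sequence at different concentrations or buffers were also averaged together. Data originate from 3228 arrays in the Consortium for Functional Glycomics database, kept only where the protein sequence was available.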
# [2] = biological target: Fuc(a1-2)Gal(b1-4)GlcNAc(b1-3)Gal(b1-4)GlcNAc(b1-3)Gal(b1-4)GlcNAc
# How it was run: as §1
# Fuc(a1-2)Gal6S(b1-4)Glc = biological target: Fuc(a1-2)Gal6S(b1-4)Glc
# How it was run: as §1
# [3] = biological target: Fuc(a1-2)[Gal(a1-3)]Gal(b1-4)GlcNAc
# How it was run: as §1
# Fuc(a1-3)GlcNAc = biological target: Fuc(a1-3)GlcNAc
# How it was run: as §1
# [4] = biological target: Fuc(a1-3)[Gal(b1-4)]GlcNAc6S
# How it was run: as §1
# [5] = biological target: Gal(a1-3)Gal(b1-4)[Fuc(a1-3)]GlcNAc
# How it was run: as §1
# Gal(b1-3)Gal = biological target: Gal(b1-3)Gal
# How it was run: as §1
# [6] = biological target: Gal(b1-3)[Fuc(a1-4)]GlcNAc(b1-3)Gal(b1-4)[Fuc(a1-3)]GlcNAc
# How it was run: as §1
# [7] = biological target: Gal(b1-3)[GlcNAc(b1-6)]GalNAc
# How it was run: as §1
# [8] = biological target: Gal(b1-4)GlcNAc(b1-3)Gal(b1-4)Glc
# How it was run: as §1
# [9] = biological target: Gal(b1-4)GlcNAc(b1-3)Gal(b1-4)[Fuc(a1-3)]GlcNAc(b1-3)Gal(b1-4)[Fuc(a1-3)]GlcNAc
# How it was run: as §1
# [10] = biological target: Gal(b1-4)GlcNAc(b1-3)[GlcNAc(b1-6)]Gal(b1-4)GlcNAc
# How it was run: as §1
# Gal3S(b1-4)Glc = biological target: Gal3S(b1-4)Glc
# How it was run: as §1
# GalNAc(b1-3)Gal = biological target: GalNAc(b1-3)Gal
# How it was run: as §1
# GalNAc(b1-4)GlcNAc = biological target: GalNAc(b1-4)GlcNAc
# How it was run: as §1
# Kdn(a2-3)Gal(b1-3)GlcNAc = biological target: Kdn(a2-3)Gal(b1-3)GlcNAc
# How it was run: as §1
# [11] = biological target: Man(a1-3)[Man(a1-6)]Man(a1-6)[Man(a1-2)Man(a1-3)]Man(b1-4)GlcNAc(b1-4)GlcNAc
# How it was run: as §1
# [12] = biological target: Neu5Ac(a2-3)Gal(b1-3)GlcNAc6S
# How it was run: as §1
# [13] = biological target: Neu5Ac(a2-3)Gal(b1-3)[Fuc(a1-4)]GlcNAc
# How it was run: as §1
# [14] = biological target: Neu5Ac(a2-3)Gal(b1-4)GlcNAc(b1-3)Gal(b1-3)GlcNAc
# How it was run: as §1
# [15] = biological target: Neu5Ac(a2-3)Gal6S(b1-4)[Fuc(a1-3)]GlcNAc
# How it was run: as §1
# Neu5Ac(a2-3)GalNAc = biological target: Neu5Ac(a2-3)GalNAc
# How it was run: as §1
# [16] = biological target: Neu5Ac(a2-6)Gal(b1-4)GlcNAc(b1-2)Man(a1-6)[Gal(b1-4)GlcNAc(b1-2)Man(a1-3)]Man(b1-4)GlcNAc(b1-4)GlcNAc
# How it was run: as §1
# [17] = biological target: Neu5Ac(a2-6)Gal(b1-4)GlcNAc(b1-3)Gal(b1-4)[Fuc(a1-3)]GlcNAc(b1-3)Gal(b1-4)[Fuc(a1-3)]GlcNAc
# How it was run: as §1
# [18] = biological target: Neu5Ac(a2-8)Neu5Ac(a2-8)Neu5Ac
# How it was run: as §1
# [19] = biological target: Fuc(a1-2)Gal(b1-4)GlcNAc(b1-3)Gal(b1-4)GlcNAc
# How it was run: as §1
# [20] = biological target: Fuc(a1-2)Gal(b1-4)[Fuc(a1-3)]GlcNAc(b1-3)Gal(b1-4)[Fuc(a1-3)]GlcNAc(b1-3)Gal(b1-4)[Fuc(a1-3)]GlcNAc
# How it was run: as §1
# [21] = biological target: Fuc(a1-2)[Gal(a1-3)]Gal(b1-4)Glc
# How it was run: as §1
# [22] = biological target: Fuc(a1-2)[Gal(a1-3)]Gal(b1-4)[Fuc(a1-3)]GlcNAc
# How it was run: as §1
# [23] = biological target: Fuc(a1-2)[GalNAc(a1-3)]Gal(b1-4)GlcNAc
# How it was run: as §1
# [24] = biological target: Fuc(a1-2)[GalNAc(a1-3)]Gal(b1-4)[Fuc(a1-3)]GlcNAc
# How it was run: as §1
# Gal(b1-2)Gal = biological target: Gal(b1-2)Gal
# How it was run: as §1
# [25] = biological target: Gal(b1-3)GalNAc(b1-4)Gal(b1-4)Glc
# How it was run: as §1
# Gal(b1-4)Glc6S = biological target: Gal(b1-4)Glc6S
# How it was run: as §1
# Gal3S6S(b1-4)GlcNAc6S = biological target: Gal3S6S(b1-4)GlcNAc6S
# How it was run: as §1
# Gal6S(b1-4)GlcNAc = biological target: Gal6S(b1-4)GlcNAc
# How it was run: as §1
# [26] = biological target: GlcNAc(b1-3)Gal(b1-4)GlcNAc
# How it was run: as §1
# [27] = biological target: GlcNAc(b1-4)[GlcNAc(b1-6)]GalNAc
# How it was run: as §1
# [28] = biological target: Man(a1-2)Man(a1-2)Man(a1-3)Man
# How it was run: as §1
# [29] = biological target: Neu5Ac(a2-3)Gal(b1-3)GalNAc(b1-3)Gal(a1-4)Gal(b1-4)Glc
# How it was run: as §1
# [30] = biological target: Neu5Ac(a2-3)Gal(b1-3)GalNAc6S
# How it was run: as §1
# [31] = biological target: Neu5Ac(a2-3)GalNAc(b1-4)GlcNAc
# How it was run: as §1
# [32] = biological target: Neu5Ac(a2-6)Gal(b1-4)GlcNAc
# How it was run: as §1
# [33] = biological target: Neu5Ac9Ac(a2-6)Gal(b1-4)GlcNAc
# How it was run: as §1
binder,measurement,setting,value
B1,glycan array binding signal (z-score),[1],5.26
same,glycan array binding signal (z-score),[2],0.616
same,glycan array binding signal (z-score),Fuc(a1-2)Gal6S(b1-4)Glc,-0.253
same,glycan array binding signal (z-score),[3],0.087
same,glycan array binding signal (z-score),Fuc(a1-3)GlcNAc,-0.446
same,glycan array binding signal (z-score),[4],-0.527
same,glycan array binding signal (z-score),[5],-0.522
same,glycan array binding signal (z-score),Gal(b1-3)Gal,0.531
same,glycan array binding signal (z-score),[6],-0.192
same,glycan array binding signal (z-score),[7],-0.215
same,glycan array binding signal (z-score),[8],-0.407
same,glycan array binding signal (z-score),[9],3.98
same,glycan array binding signal (z-score),[10],-0.27
same,glycan array binding signal (z-score),Gal3S(b1-4)Glc,-0.052
same,glycan array binding signal (z-score),GalNAc(b1-3)Gal,-0.523
same,glycan array binding signal (z-score),GalNAc(b1-4)GlcNAc,-0.398
same,glycan array binding signal (z-score),Kdn(a2-3)Gal(b1-3)GlcNAc,0.691
same,glycan array binding signal (z-score),[11],5.32
same,glycan array binding signal (z-score),[12],7.07
same,glycan array binding signal (z-score),[13],-0.272
same,glycan array binding signal (z-score),[14],-0.262
same,glycan array binding signal (z-score),[15],-0.53
same,glycan array binding signal (z-score),Neu5Ac(a2-3)GalNAc,-0.954
same,glycan array binding signal (z-score),[16],4.1
same,glycan array binding signal (z-score),[17],0.162
same,glycan array binding signal (z-score),[18],-0.016
B2,glycan array binding signal (z-score),[1],6.22
same,glycan array binding signal (z-score),[19],-0.176
same,glycan array binding signal (z-score),[2],-0.295
same,glycan array binding signal (z-score),[20],0.12
same,glycan array binding signal (z-score),[21],-0.282
same,glycan array binding signal (z-score),[22],-0.276
same,glycan array binding signal (z-score),[23],-0.239
same,glycan array binding signal (z-score),[24],-0.102
same,glycan array binding signal (z-score),Gal(b1-2)Gal,-0.038
same,glycan array binding signal (z-score),[25],-0.328
same,glycan array binding signal (z-score),Gal(b1-4)Glc6S,-0.263
same,glycan array binding signal (z-score),Gal3S6S(b1-4)GlcNAc6S,6.21
same,glycan array binding signal (z-score),Gal6S(b1-4)GlcNAc,-0.239
same,glycan array binding signal (z-score),[26],-0.077
same,glycan array binding signal (z-score),[27],-0.138
same,glycan array binding signal (z-score),[28],1.94
same,glycan array binding signal (z-score),[29],-0.144
same,glycan array binding signal (z-score),[30],-0.077
same,glycan array binding signal (z-score),[31],-0.104
same,glycan array binding signal (z-score),[32],-0.221
same,glycan array binding signal (z-score),[17],1.59
same,glycan array binding signal (z-score),[33],-0.166
